Bioassay records deposited in PubChem by National Center for Advancing Translational Sciences (NCATS).
D3 ag – agonists of human D3 dopamine receptor. P35462. D3R DiscoveRx beta-arrestin cells, luminescence, 90 min. max activation, %. 0.58% of 410,000 active; in the data active means max activation above about 30%; further: 0% is about no effect
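Agonist mode: compounds and dopamine controls were applied to plated cells for 90 min at 37 degrees C after an overnight attachment at 1500 cells/well. Luminescent read-out followed 30 - 60 minutes at room temperature with DiscoveRx detection reagent.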
D3 antag – D3 dopamine receptor (human) antagonism; P35462; D3R cells, DiscoveRx beta-arrestin luminescence, antagonist mode; hits give low values; max response, negative = inhibition, %; 2.5% of 360,000 active; in the data active means max response below about -50%; inconclusive means no clear call, values can overlap the other calls; further: on the % scale 0 is the no-effect control and ±100 the full control effect
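Cells plated overnight at 1500 cells/well, then exposed to library compounds with dopamine controls for 90 minutes at 37 degrees C. DiscoveRx reagent added for 30–60 minutes at room temperature; luminescence read, quantitative HTS format.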
D1 antagonist – blocks dopamine activation of the human D1 receptor | 3.2% of 360,000 active | AID 504652 | P21728 | activity change, negative = inhibition, % at 10 µM | HEK293 TREx D1 cells, calcium flux, dopamine EC80; hits give low values; in the data active means activity change below about -30%; further: on the % scale 0 is the no-effect control and ±100 the full control effect
Target sequence (P21728 whole entry, looked up): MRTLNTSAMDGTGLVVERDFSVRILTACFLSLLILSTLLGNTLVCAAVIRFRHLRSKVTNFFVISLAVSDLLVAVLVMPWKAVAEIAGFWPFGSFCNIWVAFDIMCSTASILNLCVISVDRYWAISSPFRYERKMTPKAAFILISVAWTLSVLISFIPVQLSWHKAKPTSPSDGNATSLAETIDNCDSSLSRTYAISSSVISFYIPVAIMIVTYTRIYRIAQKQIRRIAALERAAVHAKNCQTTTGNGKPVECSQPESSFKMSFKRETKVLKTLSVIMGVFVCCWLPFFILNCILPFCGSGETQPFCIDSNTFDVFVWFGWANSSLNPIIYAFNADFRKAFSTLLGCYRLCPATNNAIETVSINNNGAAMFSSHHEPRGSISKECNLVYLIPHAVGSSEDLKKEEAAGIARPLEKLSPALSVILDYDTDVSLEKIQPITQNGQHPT
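After overnight tetracycline induction at 30 C, force-coupled D1 HEK293 cells took up a no-wash calcium dye at room temperature. Compounds were added and monitored 180 s, and the response to EC80 dopamine was then recorded.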
D1 ag – agonists of human D1 dopamine receptor; HEK293 T-REx D1 cells, calcium flux, agonist mode; 1% of 360,000 active; activation, % at 2 µM; P21728; in the data active means activation above about 30%; further: 0% is about no effect
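Inducible HEK293 T-REx D1 cells, force-coupled to calcium signalling, were plated at 4000 cells/well with tetracycline and held overnight at 30 C. After no-wash calcium dye loading, compound-evoked calcium rise over 180 s flagged agonists.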
D1 potentiator – enhances dopamine response at the human D1 receptor. HEK293 TREx D1 cells, calcium flux, dopamine EC20 potentiation. 0.036% of 360,000 active. P21728. potentiation, % at 10 µM; in the data active means potentiation above about 30%; further: 0% is about no effect
* marks the source's active call; other numbers are inactive results; ? = inconclusive; . = no result shown; ! = repeats disagree. Only some compounds are listed: those with a hit (about 6% of all), similar ones and a draw of the others.

SMILES	D3 ag	D3 antag	D1 antagonist	D1 ag	D1 potentiator
COC(=O)c1c(-c2ccccc2)noc1C	4	11	-6	0	-1
COCCn1c(C)cc(C2=NNC(=Nc3ccccc3)SC2)c1C	1	-58*	6	0	2
COC(=O)c1ccccc1-c1ccc(/C=N/NC(=O)c2cc3ccccc3o2)o1	-9	-10	20	0	-4
COc1ccc(C#Cc2cnc3c(c2)C(=O)N([C@@H](C)CO)C[C@@H](C)[C@@H](CN(C)CC2CCOCC2)O3)cc1	-3	-21	.	.	.
Oc1ccc(CN2CCc3ccccc3C2)c2cccnc12	-13	-114*	5	0	-6
COc1cc(CNC23CC4CC(CC(C4)C2)C3)ccc1OCc1ccccc1	-6	1	-40*	85*	3
CCc1nnc(NC(=O)C(C)N2C(=O)C3C4C=CC(C4)C3C2=O)s1 (stereo not drawn)	-8	2	-43*	1	0
CCc1nonc1NC(=O)c1oc2ccc(C)cc2c1C	2	3	-1	3	-6
Cc1nc2ccc(NS(=O)(=O)c3ccc(Br)cc3)cc2s1	-2	-2	-3	12	-4
COc1cccc(CNC(=O)C(=O)Nc2ccc3nc4n(c(=O)c3c2)CCCCC4)c1	0	.	-40*	-1	-1
COc1cc(OC)c(NC(=O)CSc2cc(=O)n(C)c3ccc(Cl)cc23)cc1Cl	6	.	5	0	5
CCc1ccccc1NS(=O)(=O)c1ccc(OC)c2ncccc12	31*!	80	10	8	-2
COc1ccc(-c2oc3ncnc(NCCCN(C)C)c3c2-c2ccc(OC)cc2)cc1	-17	-104*	-7	7	-3
COc1ccc2ccccc2c1CN1CCN(C(=O)c2ccco2)CC1	48*	-10	4	17	.
Cc1ccc(CN2C(=O)c3ccccc3C2c2nnnn2C(C)C)cc1 (stereo not drawn)	3	5	.	.	.
CCNC(=S)NC1CC2CCC(C1)N2Cc1ccccc1 (stereo not drawn)	-32	-76*	4	3	-3
COc1ccc(Nc2nc(N3CCCC3)c3ccccc3n2)cc1	-8	0	-51*	6	-21
O=S(=O)(N/N=C1/CC(c2ccccc2)Oc2ccccc21)c1ccc(Br)cc1 (stereo not drawn)	0	22	-4	2	-1
Cc1cc(=O)[nH]c(SCc2cccc3ccccc23)n1	9	-10	5	0	-4
CC(=O)c1ccc2c(c1)N(Cc1ccccc1Cl)C(=O)C(C)S2 (stereo not drawn)	7	19	.	.	.
CCOc1cc2[nH]c(=O)n(CCCC(=O)N3CCN(c4ccc(OC)cc4)CC3)c(=O)c2cc1OCC	30*	.	-1	1	0
CCOc1ccc(C(=O)Nc2ccc(S(=O)(=O)N3CCN(C)CC3)cc2)cc1	4	9	0	9	-18
O=C1c2ccccc2C(=O)N1SC1CCCCC1	1	-92*	17	3	5
Cc1cccc(NC(=O)CSc2nccn2Cc2ccc(F)cc2)c1C	3	.	-5	2	-2
Cc1ccc(C)c(Nc2nc(-c3cccnc3)cs2)c1	5	16	-39*	2	-7
SMILES	D3 ag	D3 antag	D1 antagonist	D1 ag	D1 potentiator
COc1cccc(C(c2nnnn2Cc2ccccc2)N2CCN(C3CCCC3)CC2)c1OC (stereo not drawn)	-8	0	-6	2	0
CCCCN(CC)C(=O)CCCn1c(=O)c2cccn2c2ccccc21	9	.	-15	2	-3
CN1CCN(CCC(=O)Nc2ccccc2)CC1	11	-4	-36*	3	3
Cc1ccc(N(CC(=O)N2CCN(c3cccc(C)c3C)CC2)S(=O)(=O)c2c(C)nn(C)c2C)cc1	-2	.	-43*	3	0
CC1=CC(=O)C=CC1=Nc1ccc(N(C)C)cc1	-11	-51*	.	.	.
C=CCN1[C@@H](Cc2ccccc2)COCCS1(=O)=O	-25	-50*	.	.	.
CCOC(=O)C1=C(C)NC(C)=C(C(=O)OC)C1c1cccc([N+](=O)[O-])c1 (stereo not drawn)	-27	5	-9	5	-5
COc1ccc(C(C)=O)cc1CSc1ccc(S(=O)(=O)N2CCCCC2)cn1	-6	2	-44*	3	1
Oc1ccc(CN2CCN(c3ccccc3)CC2)c2cccnc12	-26	-100*	-16	0	-1
